Molecules are shown by their SMILES. Screen size: about 260,000 compounds; about 1,300 (0.5%) were called active.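 Rule for the calls: active = percent inhibition above 40 after rounding to a whole number; inactive = the rest.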 The entries come from a sample that favours actives as a whole.

In general, inhibition refers to the relative decrease from the control value, in per cent.

The assay deals with Prostaglandin E2 receptor EP2 subtype (Homo sapiens) (UniProt P43116). The assay can be described thus: human EP2 receptor antagonists, primary screen, TR-FRET cAMP, C6 glioma cells (AID 1422).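 Note: rat C6 glioma host cells with rolipram phosphodiesterase inhibitor present; the protocol text gives 20 µM as final concentration.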 The note with it: C6 glioma cells expressing human EP2, cAMP TR-FRET, at 25 µM, active compounds read high; cells stimulated with saturating PGE2 unless noted. In general terms: TR-FRET usually uses a lanthanide donor and a delayed reading to cut background.
Chain of Prostaglandin E2 receptor EP2 subtype (Homo sapiens) (P43116 whole entry, looked up): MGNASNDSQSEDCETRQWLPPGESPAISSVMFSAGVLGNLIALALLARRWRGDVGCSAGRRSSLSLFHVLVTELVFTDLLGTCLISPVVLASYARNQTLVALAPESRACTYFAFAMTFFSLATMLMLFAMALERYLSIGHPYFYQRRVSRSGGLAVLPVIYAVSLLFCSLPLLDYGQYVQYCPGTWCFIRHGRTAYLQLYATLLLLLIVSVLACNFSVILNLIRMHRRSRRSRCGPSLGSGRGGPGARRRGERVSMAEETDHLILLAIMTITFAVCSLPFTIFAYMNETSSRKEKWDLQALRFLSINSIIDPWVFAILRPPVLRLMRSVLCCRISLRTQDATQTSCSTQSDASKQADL
For `CC[C@@](O)(C(=O)O)c1cc2n(c(=O)c1CO)Cc1cc3ccccc3nc1-2`, the inhibition was 47.7% (active).

Consider `COc1ccc(C2=NCC(=O)N(Cc3cccnc3)c3sc4c(c32)CCCC4)cc1`, for which the inhibition is 7.58% (inactive).

As for `c1ccc2[nH]c(C3CCNCC3)nc2c1`, the inhibition was 6.74% (inactive).

`CC(=O)O[C@H]1CC[C@@]2(C)[C@@H](CC[C@H]3[C@H]2CC(=O)[C@]2(C)[C@@H]3C[C@@H](N3CC3)[C@H]2C(C)=O)C1`: the inhibition is 44% (active).

As to `Fc1ccc2c(c1)nnn2C1CCN(Cc2nnnn2C2CCCC2)CC1`, the inhibition is 8.46% (inactive).

Regarding `O=C1C[C@@H]2OCC=C3CN4CC[C@]56c7ccccc7N1[C@H]5[C@H]2[C@H]3C[C@H]46` (tested in a mixture with another compound), the inhibition is 43.4% (active).

For `Cc1nc(-c2ccc(F)cc2)c(CC(=O)N(CCN(C)C)C2CCCCC2)s1`, the inhibition was 2.82% (inactive).

`COc1cc([C@@H]2c3cc4c(cc3[C@H](OC(C)=O)[C@H]3COC(=O)[C@H]23)OCO4)cc(OC)c1OC`: the inhibition is 14.4% (inactive).

Take `C=C1C2CC[C@@]3(C)[C@H](c4ccoc4)OC(=O)C[C@]13O[C@H]1CC(=O)C(C)(C)[C@H](C(OC(C)=O)C(=O)OC)[C@@]21C` (stereo not given in full): the inhibition was 14.4% (inactive).

As for `CC(=O)O[C@H]1CC[C@@]2(C)C(=CCC3C2CC[C@]2(C)C(=O)CCC32)C1` (stereo not given in full), the inhibition was 13.5% [setting not given] (inactive).

With `C=CCc1cc(CN2C3CCC2CC(O)(c2nccn2C)C3)cc(OC)c1O` (stereo not given), the inhibition is 10.4% (inactive).

For `COc1cc(CN2C3CCC2CC(O)(c2ccccc2F)C3)ccc1OC(C)C` (stereo not given), the inhibition was 6.07% (inactive).

With `CCn1cc(C(=O)c2ccco2)c2ccccc21`, the inhibition is 1.27% (inactive).

Turning to `Cc1ccc(C(C)N2CCNCC2)c(C)c1` (stereo not given), the inhibition was 5.45% (inactive).

For the molecule `COc1ccccc1CN(CCN(C)C)C(=O)Cc1nn(C)c(=O)c2ccccc12`, the inhibition was 8.64% (inactive).

The values above are taken from PubChem BioAssay AID1422 (Emory University Molecular Libraries Screening Center, 2008).
